The subject of one assay is HCC1937. Put plainly: relative cell viability, compound + erastin, vs DMSO (fraction of DMSO control); higher = less growth inhibition. The following applies: 72 h.
The test system of a further assay is MDA-MB-231. The assay is described as above. The settings on record: 72 h.

Molecules are shown by their SMILES. Structures can show the parent of a compound that is named as a salt.
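Also: viability read by CCK-8 kit in 96-well plates, part of a combination screen pairing lipid-metabolism-targeting compounds with erastin.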

As to `N[C@@H](Cc1c[nH]cn1)C(=O)O` [histidine] + CCOc1ccccc1-n1c(C(C)N2CCN(C(=O)COc3ccc(Cl)cc3)CC2)nc2ccccc2c1=O [erastin], the relative cell viability in the assay with HCC1937 worked out at 0.592; in the assay with MDA-MB-231 it was 0.706.
Consider `COc1ccc(/C=C/c2cc(O)cc(O[C@@H]3O[C@H](CO)[C@@H](O)[C@H](O)[C@H]3O)c2)cc1` [Deoxyrhapontin] + CCOc1ccccc1-n1c(C(C)N2CCN(C(=O)COc3ccc(Cl)cc3)CC2)nc2ccccc2c1=O [erastin], for which the relative cell viability in the assay on HCC1937 was 0.576; in the assay on MDA-MB-231, 0.699.
As to `CC(=O)O[C@H](CC=C(C)C)C1=CC(=O)c2c(O)ccc(O)c2C1=O` [Acetyl shikonin] + CCOc1ccccc1-n1c(C(C)N2CCN(C(=O)COc3ccc(Cl)cc3)CC2)nc2ccccc2c1=O [erastin], the relative cell viability in the assay with HCC1937 came to 0.617; in the assay on MDA-MB-231 it was 0.877.
For the molecule `CC(C)=CCC(O)C1=CC(=O)c2c(O)ccc(O)c2C1=O` (single isomer, unassigned; (+)) [(+)-Shikonin] + CCOc1ccccc1-n1c(C(C)N2CCN(C(=O)COc3ccc(Cl)cc3)CC2)nc2ccccc2c1=O [erastin], the relative cell viability in the assay with HCC1937 is 0.159; in the assay with MDA-MB-231 it was 0.494.
`O=C(CCCCc1ccc2c(c1)OCO2)N1CCCCC1` + CCOc1ccccc1-n1c(C(C)N2CCN(C(=O)COc3ccc(Cl)cc3)CC2)nc2ccccc2c1=O [erastin]: the relative cell viability in the assay on HCC1937 was determined as 0.549; in the assay with MDA-MB-231, 0.35.
Taken in the same sequence, the figures for `CN(C)c1cccc(-c2c3c(=O)n(-c4ccccc4Cl)[nH]c3cc(=O)n2C)c1` + CCOc1ccccc1-n1c(C(C)N2CCN(C(=O)COc3ccc(Cl)cc3)CC2)nc2ccccc2c1=O [erastin] were 0.61 and 1.23.
With `O=C(O)C(O)Cc1ccc(O)c(O)c1` (configuration not stated) [Sodium Danshensu] + CCOc1ccccc1-n1c(C(C)N2CCN(C(=O)COc3ccc(Cl)cc3)CC2)nc2ccccc2c1=O [erastin], the relative cell viability in the assay with HCC1937 was 0.746; with MDA-MB-231, 0.968.
For `COc1ccc(CN2CCC(c3ccc4nc(C(=O)N5CCN(Cc6ccc(C(F)(F)F)cc6)CC5)[nH]c4c3)CC2)cn1` + CCOc1ccccc1-n1c(C(C)N2CCN(C(=O)COc3ccc(Cl)cc3)CC2)nc2ccccc2c1=O [erastin], the values for the relative cell viability with HCC1937 and with MDA-MB-231 were 0.569 and 0.585, respectively.
`O=C(O)CCCc1cc2cc(Cl)ccc2n1S(=O)(=O)c1ccc2ncsc2c1` [Lanifibranor] + CCOc1ccccc1-n1c(C(C)N2CCN(C(=O)COc3ccc(Cl)cc3)CC2)nc2ccccc2c1=O [erastin]: the relative cell viability with HCC1937 came to 0.672; in the assay on MDA-MB-231 it was 0.886.
Turning to `CC(C)(C)NC(=O)[C@H]1CC[C@H]2[C@@H]3CC[C@H]4NC(=O)C=C[C@]4(C)[C@H]3CC[C@]12C` [Finasteride] + CCOc1ccccc1-n1c(C(C)N2CCN(C(=O)COc3ccc(Cl)cc3)CC2)nc2ccccc2c1=O [erastin], the relative cell viability in the assay with HCC1937 is 0.873; in the assay on MDA-MB-231, 0.646.
Take `C[C@]12C=CC(=O)N[C@@H]1CC[C@@H]1[C@@H]2CC[C@]2(C)[C@@H](C(=O)Nc3cc(C(F)(F)F)ccc3C(F)(F)F)CC[C@@H]12` [Dutasteride] + CCOc1ccccc1-n1c(C(C)N2CCN(C(=O)COc3ccc(Cl)cc3)CC2)nc2ccccc2c1=O [erastin]: the relative cell viability in the assay on HCC1937 stood at 0.573; with MDA-MB-231 it was 0.596.
Taken in the same sequence, the figures for `c1cc(-c2cnn3cc(-c4ccc(OCCN5CCCCC5)cc4)cnc23)ccn1` [Dorsomorphin dihydrochloride] + CCOc1ccccc1-n1c(C(C)N2CCN(C(=O)COc3ccc(Cl)cc3)CC2)nc2ccccc2c1=O [erastin] were 0.0948 and 0.362.
`CS(=O)(=O)c1ccc(-c2nnc(/C=C/c3nnc(-c4ccc(C#N)cc4)o3)n2-c2ccccc2Cl)nc1` + CCOc1ccccc1-n1c(C(C)N2CCN(C(=O)COc3ccc(Cl)cc3)CC2)nc2ccccc2c1=O [erastin]: the relative cell viability in the assay with HCC1937 is 0.735; in the assay with MDA-MB-231, 0.668.
`Cc1ccc(CN(CC(O)COc2cccc3[nH]ccc23)C(C)(C)C)cc1` (configuration not stated) + CCOc1ccccc1-n1c(C(C)N2CCN(C(=O)COc3ccc(Cl)cc3)CC2)nc2ccccc2c1=O [erastin]: the relative cell viability in the assay on HCC1937 is 0.731; with MDA-MB-231, 0.846.
In the case of `NC(CO)C(=O)O` (racemic) [DL-Serine] + CCOc1ccccc1-n1c(C(C)N2CCN(C(=O)COc3ccc(Cl)cc3)CC2)nc2ccccc2c1=O [erastin], the relative cell viability turned out to be 0.667 with HCC1937 and 0.62 in the assay on MDA-MB-231.
For the molecule `N#Cc1c(O)c2c(-c3ccc(-c4ccccc4O)cc3)csc2[nH]c1=O` + CCOc1ccccc1-n1c(C(C)N2CCN(C(=O)COc3ccc(Cl)cc3)CC2)nc2ccccc2c1=O [erastin], the relative cell viability with HCC1937 was found to be 0.521; in the assay on MDA-MB-231, 0.51.
The like results for `CN(C)C(=O)Nc1cccc(-c2ccc(N(C)C)cc2)c1` [Atglistatin] + CCOc1ccccc1-n1c(C(C)N2CCN(C(=O)COc3ccc(Cl)cc3)CC2)nc2ccccc2c1=O [erastin] were, in that order, 0.438 and 1.06.
Turning to `CCCc1c(OCCCOc2ccc(OCC(=O)O)cc2)ccc(C(C)=O)c1O` + CCOc1ccccc1-n1c(C(C)N2CCN(C(=O)COc3ccc(Cl)cc3)CC2)nc2ccccc2c1=O [erastin], the relative cell viability was determined as 0.752 with HCC1937 and 0.833 in the assay with MDA-MB-231.
In the case of `CN(CCOc1ccc(CC2SC(=O)NC2=O)cc1)c1ccccn1` (configuration not stated) [Rosiglitazone] + CCOc1ccccc1-n1c(C(C)N2CCN(C(=O)COc3ccc(Cl)cc3)CC2)nc2ccccc2c1=O [erastin], the results for the relative cell viability in the assay with HCC1937 and in the assay with MDA-MB-231 were 0.999 and 0.697, respectively.
Taken in the same sequence, the figures for `CC(C)c1cc(C(C)C)c(CC(=O)NS(=O)(=O)Oc2c(C(C)C)cccc2C(C)C)c(C(C)C)c1` [Avasimibe] + CCOc1ccccc1-n1c(C(C)N2CCN(C(=O)COc3ccc(Cl)cc3)CC2)nc2ccccc2c1=O [erastin] were 0.508 and 0.791.
The like results for `O=c1c(-c2ccc(O)cc2)coc2cc(O)ccc12` [Daidzein] + CCOc1ccccc1-n1c(C(C)N2CCN(C(=O)COc3ccc(Cl)cc3)CC2)nc2ccccc2c1=O [erastin] were, in that order, 0.827 and 0.619.
Take `CC(C)(C)c1ccc(-c2nc3ccccc3[nH]2)cc1` + CCOc1ccccc1-n1c(C(C)N2CCN(C(=O)COc3ccc(Cl)cc3)CC2)nc2ccccc2c1=O [erastin]: the relative cell viability with HCC1937 worked out at 0.225; in the assay on MDA-MB-231, 0.295.
Taken in the same sequence, the figures for `O=C(c1ccc(NS(=O)(=O)c2cccc3cccnc23)cc1)N1CCN(CC2CC2)CC1` [Mitapivat] + CCOc1ccccc1-n1c(C(C)N2CCN(C(=O)COc3ccc(Cl)cc3)CC2)nc2ccccc2c1=O [erastin] were 0.596 and 0.638.
Taken in the same sequence, the figures for `Cc1cnc(C(=O)NCCc2ccc(S(=O)(=O)NC(=O)NC3CCCCC3)cc2)cn1` [Glipizide] + CCOc1ccccc1-n1c(C(C)N2CCN(C(=O)COc3ccc(Cl)cc3)CC2)nc2ccccc2c1=O [erastin] were 0.732 and 0.843.
As to `COc1cc(N(C)C)cc(CN(C)CCc2ccc([N+](=O)[O-])cc2)c1O` [CDC25 Phosphatase Inhibitor I] + CCOc1ccccc1-n1c(C(C)N2CCN(C(=O)COc3ccc(Cl)cc3)CC2)nc2ccccc2c1=O [erastin], the results for the relative cell viability in the assay with HCC1937 and in the assay with MDA-MB-231 were 0.663 and 0.781, respectively.
For `CC(C)(CCCCCC(O)CCCCCC(C)(C)C(=O)O)C(=O)O` + CCOc1ccccc1-n1c(C(C)N2CCN(C(=O)COc3ccc(Cl)cc3)CC2)nc2ccccc2c1=O [erastin], the results for the relative cell viability in the assay on HCC1937 and in the assay with MDA-MB-231 were 0.421 and 0.405, respectively.
With `C=C1C[C@]2(O)O[C@@]3(CC2=C(C)C)[C@@H](C)CC[C@@H]13` [Isocurcumenol] + CCOc1ccccc1-n1c(C(C)N2CCN(C(=O)COc3ccc(Cl)cc3)CC2)nc2ccccc2c1=O [erastin], the figures for the relative cell viability in the assay on HCC1937 and in the assay on MDA-MB-231 were 0.566 and 0.662, respectively.
As for `Cc1cc(SCc2sc(-c3ccc(C(F)(F)F)c(F)c3)nc2C)ccc1OCC(=O)O` + CCOc1ccccc1-n1c(C(C)N2CCN(C(=O)COc3ccc(Cl)cc3)CC2)nc2ccccc2c1=O [erastin], the relative cell viability in the assay with HCC1937 amounted to 0.849; in the assay with MDA-MB-231, 0.799.
As for `C=C[C@H]1CN2CC[C@H]1C[C@@H]2[C@@H](O)c1ccnc2ccc(OC)cc12` [Quinidine sulfate] + CCOc1ccccc1-n1c(C(C)N2CCN(C(=O)COc3ccc(Cl)cc3)CC2)nc2ccccc2c1=O [erastin], the relative cell viability in the assay with HCC1937 was found to be 0.7; with MDA-MB-231 it was 0.398.
Taken in the same sequence, the figures for `Cc1c2c(=O)n(-c3ccccc3Cl)[nH]c2cc(=O)n1Cc1ccccn1` + CCOc1ccccc1-n1c(C(C)N2CCN(C(=O)COc3ccc(Cl)cc3)CC2)nc2ccccc2c1=O [erastin] were 0.72 and 0.784.
For `O=S(=O)(O)c1ccc2cc(N=Nc3cc(S(=O)(=O)O)c4cccnc4c3O)ccc2c1` + CCOc1ccccc1-n1c(C(C)N2CCN(C(=O)COc3ccc(Cl)cc3)CC2)nc2ccccc2c1=O [erastin], the values for the relative cell viability in the assay on HCC1937 and in the assay on MDA-MB-231 were 0.741 and 0.595, respectively.
`CC(C)(Oc1ccc(C(=O)c2ccc(Cl)cc2)cc1)C(=O)O` [Fenofibric acid] + CCOc1ccccc1-n1c(C(C)N2CCN(C(=O)COc3ccc(Cl)cc3)CC2)nc2ccccc2c1=O [erastin]: the figures for the relative cell viability in the assay with HCC1937 and with MDA-MB-231 were 0.677 and 0.915, respectively.
Take `CC(C)OC(=O)C(C(=O)OC(C)C)=C1SC=CS1` [Malotilate] + CCOc1ccccc1-n1c(C(C)N2CCN(C(=O)COc3ccc(Cl)cc3)CC2)nc2ccccc2c1=O [erastin]: the values for the relative cell viability in the assay on HCC1937 and with MDA-MB-231 were 0.459 and 0.644, respectively.
The like results for `C=C(C)[C@@H]1CCC2=CC(=O)C[C@@H](C)[C@]2(C)C1` [Nootkatone] + CCOc1ccccc1-n1c(C(C)N2CCN(C(=O)COc3ccc(Cl)cc3)CC2)nc2ccccc2c1=O [erastin] were, in that order, 0.577 and 0.706.
In the case of `CC[C@H](C)C(=O)O[C@H]1C[C@H](O)C=C2C=C[C@H](C)[C@H](CC[C@@H](O)C[C@@H](O)CC(=O)O)[C@H]21` [Pravastatin sodium] + CCOc1ccccc1-n1c(C(C)N2CCN(C(=O)COc3ccc(Cl)cc3)CC2)nc2ccccc2c1=O [erastin], the relative cell viability was determined as 0.909 with HCC1937 and 1.05 with MDA-MB-231.
Consider `COc1ccc(C2(CNC(=O)c3ccc(NC(=O)c4ccco4)cc3)CCOCC2)cc1` + CCOc1ccccc1-n1c(C(C)N2CCN(C(=O)COc3ccc(Cl)cc3)CC2)nc2ccccc2c1=O [erastin], for which the relative cell viability was determined as 0.518 in the assay with HCC1937 and 0.728 in the assay with MDA-MB-231.
